PubChem BioAssay (Tox21)
Records with an inconclusive call do not appear. A number with no mark means an inactive call. The source made the active and inactive calls. The call rests on the fitted dose curve; in most records, active means well fitted cell-killing curve with a large enough effect in the repeat runs; inconclusive means weak or mixed curves, or effect the other way; inactive means no such curve, though single readings can be large or run the other way.

Assay: qHTS assay to identify small molecule antagonists of the glucocorticoid receptor (GR) signaling pathway - cell viability counter screen (AID 720693); further: nearly all actives have a fitted effect of over 55% in size
Details: GR-bla HeLa viability, CellTiter-Glo luminescence, 18 h, with 5 nM dexamethasone present; series mostly up to 58.5 µM; viability change, negative = cytotoxic: at the top concentration
Text: National Center for Advancing Translational Sciences [NCATS]
NIH Chemical Genomics Center [NCGC]
U.S. Environmental Protection Agency [EPA]
National Institutes of Environmental Health Sciences [NIEHS]
National Toxicology Program [NTP]
U.S. Food and Drug Administration [FDA]
The Glucocorticoid receptor (GR) is one of the members of the nuclear receptor family of ligand-dependent transcription factors. GR plays a critical role in carbohydrate, protein and lipid metabolisms and programmed cell death. CellSensor GR-bla HeLa cell line (Invitrogen) contains a beta-lactamase reporter gene under the control of the glucocorticoid response element stably integrated into HeLa cells, a cervical cancer cell line that expresses glucocorticoid receptor. The activation of the reporter gene under culture conditions can be detected by fluorescence intensity. This cell line has been used to screen the Tox21 10K compound library and to identify the compounds that inhibit the GR signaling. The cytotoxicity of the Tox21 compound library against the GR-bla HeLa cell line was tested in parallel by measuring the cell viability using CellTiter-Glo assay in the same wells.
Tox21 Assay Protocol Summary:
The GR-bla HeLa cells were dispensed at 1500 cells/5 ul/well in 1536-well black wall/clear bottom plates using a Multidrop Combi (ThermoFisher Scientific, Waltham, MA) dispenser. After the assay plates were incubated at a 37 C/5% CO2 incubator for 4 hours, 23 nL of compounds dissolved in DMSO, positive controls or DMSO only was transferred to the assay plate by a pintool station (Kalypsys, San Diego, CA), followed by addition of 1 uL of dexamethasone (5 nM, final concentration in the well). The plates were incubated at 37 C for 18 hours. After 1 uL of LiveBLAzerTM B/G FRET substrate was added using a Flying Reagent Dispenser (Aurora Discovery, San Diego, CA), the plates were incubated at room temperature (RT) for 2 hours, and fluorescence intensity was measured by an Envision plate reader (PerkinElmer, Shelton, CT). After measurement of bla assay, 3 ul CellTiter-Glo (Promega, Madison, WI) was added to measure the cytotoxicity and the plates were then incubated at RT for 30 min. The luminescence was measured using a ViewLux (Perkin Elmer) plate reader.
On the % scale 0 is the no-effect control and ±100 the full control effect.

**Q.** Which “viability change, negative = cytotoxic” value does the source give for `Oc1ccc(Cc2ccc(O)cc2)cc1` here?
**A.** -6.67% [at 78.9 µM]

**Q.** Which “viability change, negative = cytotoxic” value does the source give for `COc1ccc(C=O)cc1O` here?
**A.** -1.31% [at 78.9 µM]

**Q.** With `C(COCC1CO1)OCC1CO1` (stereo not given) as the compound, how does the “viability change, negative = cytotoxic” value read?
**A.** 15.1%

**Q.** For `CCN(CC)C1CCCCC1`, which “viability change, negative = cytotoxic” value is on record?
**A.** -3.63%

**Q.** For `CN=CNc1ccc(C)cc1C`, which “viability change, negative = cytotoxic” value is on record?
**A.** 26.7%

**Q.** For `CCCC(C)(COC(N)=O)COC(N)=O`, which Potency is on record?
**A.** inactive

**Q.** With `C[C@@H](N)[C@@H](O)c1ccccc1` as the compound, how does the “viability change, negative = cytotoxic” value read?
**A.** -3.32% [at 27 µM]

**Q.** For `COC1=CC(=O)O[C@@H](/C=C/c2ccccc2)C1`, which “viability change, negative = cytotoxic” value is on record?
**A.** -2.41% [at 78.9 µM]

**Q.** Which “viability change, negative = cytotoxic” value does the source give for `O=C(Cl)OCc1ccccc1` here?
**A.** 1.45% [at 78.9 µM]

**Q.** Which “viability change, negative = cytotoxic” value does the source give for `CC(C)(C)C(=O)Cl` here?
**A.** -5.24% [at 78.9 µM]

**Q.** With `C=CC=O` as the compound, how does the “viability change, negative = cytotoxic” value read?
**A.** -0.0856% [at 78.9 µM]

**Q.** For `C=CCCC#N`, which “viability change, negative = cytotoxic” value is on record?
**A.** -1.59%

**Q.** For `CCNc1nc(Cl)nc(NC(C)(C)C)n1`, which “viability change, negative = cytotoxic” value is on record?
**A.** -0.18%

**Q.** With `S=C=S` as the compound, how does the Potency read?
**A.** inactive

**Q.** Which “viability change, negative = cytotoxic” value does the source give for `C[C@H]1CCCC(=O)CCC/C=C/c2cc(O)cc(O)c2C(=O)O1` here?
**A.** -19.6% [at 27 µM]

**Q.** For `C=C1C[C@@H]2[C@H](CC[C@]3(C)C(=O)CC[C@@H]23)[C@@]2(C)C=CC(=O)C=C12`, which “viability change, negative = cytotoxic” value is on record?
**A.** -3.23%

**Q.** With `CN(CCO)CCO` as the compound, how does the “viability change, negative = cytotoxic” value read?
**A.** -8.93% [at 78.9 µM]

**Q.** With `C=CCc1cc(OC)c2c(c1)OCO2` as the compound, how does the “viability change, negative = cytotoxic” value read?
**A.** 13.5% [at 78.9 µM]

**Q.** For `COC(=O)c1ccc(CBr)cc1`, which “viability change, negative = cytotoxic” value is on record?
**A.** -2.54% [at 78.9 µM]

**Q.** With `CCCC[N+](=O)[O-]` as the compound, how does the “viability change, negative = cytotoxic” value read?
**A.** 0.889%

**Q.** For `ClCC1CO1` (stereo not given), which Potency is on record?
**A.** inactive

**Q.** For `Cc1ccc(Cl)c(O)c1`, which “viability change, negative = cytotoxic” value is on record?
**A.** 0.244%

**Q.** With `CCCOC(=O)Cc1ccc(OCC(=O)N(CC)CC)c(OC)c1` as the compound, how does the “viability change, negative = cytotoxic” value read?
**A.** -1.53%

**Q.** For `CC1=C2[C@H]3OC(=O)[C@@H](C)[C@@H]3CC[C@@]2(C)C=CC1=O`, which “viability change, negative = cytotoxic” value is on record?
**A.** -3.65%

**Q.** For `Clc1cc2c(cc1Cl)Oc1cc(Cl)c(Cl)cc1O2`, which viability change, negative = cytotoxic is on record?
**A.** -0.875% [at 0.284 µM]

**Q.** For `CCOC(=O)C(Cl)Cc1cc(-n2nc(C)n(C(F)F)c2=O)c(F)cc1Cl` (stereo not given), which “viability change, negative = cytotoxic” value is on record?
**A.** 27.1%

**Q.** For `CCCCS(=O)(=O)Cl`, which “viability change, negative = cytotoxic” value is on record?
**A.** 7.18%

**Q.** Which Potency does the source give for `CCCCCCC(=O)CCCCCC/C=C/C[C@@H](O)[C@H](O)[C@@](N)(CO)C(=O)O` here?
**A.** inactive

**Q.** Which “viability change, negative = cytotoxic” value does the source give for `[P]#[In]` here?
**A.** -1.45%

**Q.** With `CCOC(=O)Nc1cccc(OC(=O)Nc2ccccc2)c1` as the compound, how does the “viability change, negative = cytotoxic” value read?
**A.** -7.91%

**Q.** For `O=C(Cl)C(Cl)Cl`, which “viability change, negative = cytotoxic” value is on record?
**A.** 0.66%

**Q.** Which “viability change, negative = cytotoxic” value does the source give for `CC(C)NCC(O)c1ccc([N+](=O)[O-])cc1` (stereo not given) here?
**A.** -0.294%

**Q.** For `N#CN`, which Potency is on record?
**A.** inactive

**Q.** With `CS(=O)(=O)c1ccc(C(=O)C2C(=O)CCCC2=O)c(Cl)c1COCC(F)(F)F` as the compound, how does the “viability change, negative = cytotoxic” value read?
**A.** 25.5%

**Q.** For `C=C(Cl)CCl`, which “viability change, negative = cytotoxic” value is on record?
**A.** -4.58%

**Q.** For `O=C(Cl)C(Cl)(Cl)Cl`, which “viability change, negative = cytotoxic” value is on record?
**A.** -5.71% [at 78.9 µM]

**Q.** Which “viability change, negative = cytotoxic” value does the source give for `BrCc1ccc(Br)cc1` here?
**A.** -0.347%

**Q.** Which “viability change, negative = cytotoxic” value does the source give for `C/C(=N\NC(=O)Nc1cc(F)cc(F)c1)c1ncccc1C(=O)O` here?
**A.** -0.456%

**Q.** Which “viability change, negative = cytotoxic” value does the source give for `CN1COCN(Cc2cnc(Cl)s2)/C1=N\[N+](=O)[O-]` here?
**A.** 0.285%

**Q.** Which “viability change, negative = cytotoxic” value does the source give for `c1cncc([C@@H]2CCCCN2)c1` here?
**A.** 3.6%
